Pf growth 96h = P. falciparum growth inhibition at 96 hours. 320,000 compounds, 6.9% hits. P. falciparum luciferase reporter growth, 96 h. Potency, µM (top dose mostly 28.7 µM), inactives show at the highest dose activity change, negative = inhibition, usual class: inhibitors. AID 504834; note: potency is the fitted concentration of half-maximal effect
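Luminescence readout: decreased luciferase signal marks inhibited growth of reporter-expressing P. falciparum in infected red cells (2% hematocrit, 0.05% parasitemia final), exposed to compound two generations (96 h, 37 C, 5% CO2).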
Pf growth 48h = inhibits P. falciparum growth in the first generation, 48 h; P. falciparum luciferase growth in erythrocytes, 48 h; Potency, µM (top dose mostly 28.7 µM), without a hit: at the highest dose activity change, negative = inhibition, hits mostly inhibitors; 310,000 compounds, 5.9% hits; AID 504832; note: potency is the fitted concentration of half-maximal effect
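Luminescence readout; reporter = integrated firefly luciferase in P. falciparum. RBC culture at 2% hematocrit, 0.1% parasitemia final, 37 C/5% CO2; decreased signal taken as growth inhibition.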
HCMV antiviral = inhibitors of human cytomegalovirus; HFF cells, HCMV-luciferase reporter, 72 h; stronger effect = lower value; 410,000 compounds, 4.5% hits; activity change, negative = inhibition, % at 57.5 µM; in the data active = activity change below about -60%; inconclusive = no clear call, values can overlap the other calls; inactive = above about -39%
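Two compound doses tested in HFFs infected with HCMV-luciferase, MOI 1 PFU/cell, 72 h at 37C. Lysate luminescence read with OneGlo; data normalized against buffer-only and 10uM Salinomycin inhibitor controls.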
HCV inhibitor = blocks hepatitis C virus; Huh7.5.1 HCVcc-Cre infection, luciferase reporter, 44 h; Potency, µM (top dose mostly 41.8 µM), for the others: at the highest dose activity change, negative = inhibition, usual class: inhibitors; 340,000 compounds, 3.4% hits; note: potency is the fitted concentration of half-maximal effect
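Cells (1,000/well) were plated 4 h before compound, then infected with HCVcc-Cre virus (~0.5 moi). After 44 h further culture, infection was read as luciferase luminescence following a 15 min substrate incubation at room temperature.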
The depositor's hits bear a star; ? = inconclusive; . = no result given. Hits are enriched below; roughly 13% of the tested compounds scored in any of these assays. Unless noted, calls come from the whole dose curve; as a rule, active = well fitted inhibition curve with a large enough effect; inconclusive = small, poorly fitted or top-dose-only effect, or another doubt; inactive = no such curve, though single readings can be large or run the other way. % is set by controls: 0 for no effect and ±100 for the full control effect.

SMILES | Pf growth 96h | Pf growth 48h | HCMV antiviral | HCV inhibitor
Cc1cc(SC(C)C(=O)Nc2ncc(Cl)cc2Cl)nc2ccccc12 (centres undefined) | 10.8% | -3.4% | -27.5 | ?
CCOC(=O)c1c(S(=O)(=O)N2CCC(C(=O)N3CCN(c4cc(C)ccc4C)CC3)CC2)c(C)n(C)c1C | . | . | 18.0 | .
CC(=O)Nc1ccc(NC(=O)COC(=O)c2ccc(S(=O)(=O)N(C)c3ccccc3)cc2)cc1 | . | . | -100.2* | 12.9%
CCOc1cc(C(=O)Nc2ccc(C)cc2O)ccc1OCC(=O)N1CCOCC1 | ? | ? | 21.9 | ?
Cc1cccc(N2CCN(C(=O)CS(=O)(=O)Cc3nc(-c4ccccc4F)oc3C)CC2C)c1 (centres undefined) | 50.9% | ? | -31.0 | 12.6µM*
COc1ccc(C2C(C(=O)N3CCC(C(N)=O)CC3)CC(=O)N2c2ccc(OC)cc2)cc1 (centres undefined) | 5.22µM* | ? | 9.3 | 2.0%
CC(=O)Nc1ccc(S(=O)(=O)N[C@H]2CC[C@@]34CCCN3C(=O)CCC[C@H]4[C@H]2Cc2ccccc2)cc1 | . | . | -7.5 | .
CCOC(=O)c1ccc(NC(=O)COc2ccccc2OC)cc1 | 22.5% | ? | -13.2 | -9.3%
Cc1ccc(OCC(=O)N2N=C(c3cccnc3)CC2(O)C(F)(F)F)cc1C (centres undefined) | 9.28µM* | ? | 19.0 | -3.6%
Cc1ccccc1N1CCN(C(=S)c2ccc(-c3cccc([N+](=O)[O-])c3)o2)CC1 | ? | 10.4µM* | 30.4 | ?
CCOC(=O)CNC(=O)N1CCCC(C(=O)c2ccc3c(c2)OCO3)C1 (centres undefined) | 11.7µM* | 2.2% | 2.6 | 6.0%
O=C(N/N=C/c1cc2c(cc1Br)OCO2)c1cccnc1 | -18.7% | 0.0% | ? | -5.2%
CCc1ccc(NCc2cc3cc4c(cc3n(CC(=O)Nc3ccc(Cl)cc3)c2=O)OCO4)cc1 | . | . | 51.5 | .
CCOC(=O)COc1ccc(S(=O)(=O)c2ccc(OCC(=O)OCC)cc2)cc1 | ? | . | -10.5 | ?
COc1ccc(C2c3c(ncn(CCCO)c3=N)Oc3ccc4ccccc4c32)cc1OC (centres undefined) | 1.65µM* | 13.1µM* | 16.2 | ?
CCCCCCCCCCCCCCCC[n+]1cccc(C(=O)N(CC)CC)c1 | 2.62µM* | 5.22µM* | -31.1 | 6.2%
COc1ccc(-c2[nH]ncc2-c2ccc3c(c2)OCCO3)c(O)c1 | 38.3% | ? | -82.0* | ?
COc1ccc(-c2ccc(SCc3ccccn3)nn2)cc1OC | 2.62µM* | 3.0% | 72.7 | -20.9%
COc1ccc(N2CCN(C(=O)CN(c3cccc(OC)c3)S(=O)(=O)c3ccccc3)CC2)cc1 | ? | 13.1µM* | 26.6 | ?
COc1ccc(NC(=O)CN(C)S(=O)(=O)c2ccc3nc(C)sc3c2)cc1 | . | . | -22.9 | .
CNC(=O)c1ccc(-c2sc3nc(N4CCOCC4)c4c(c3c2N)CC(C)(C)OC4)o1 | ? | ? | 115.7 | ?
COc1cccc(CN(C)C(=O)CNC(=O)c2ccc(-c3ccccc3)cc2)c1OC | ? | ? | -71.4* | 3.16µM*
O=C(Nc1ncc(Cc2cccc(Cl)c2)s1)c1ccc([N+](=O)[O-])cc1 | 13.1µM* | ? | -24.6 | ?
COc1ccccc1CNc1nc(NCCNC(C)=O)c2sccc2n1 | . | . | 19.5 | .
CCOc1ccc(NC(=O)CSc2nc3ccccc3c(=O)n2CCCC(=O)NCCCN2CCCC2=O)cc1 | 1.3% | ? | -28.3 | ?
SMILES | Pf growth 96h | Pf growth 48h | HCMV antiviral | HCV inhibitor
CCCn1c2ccccc2c2cnn(CC(=O)NC3CCC(C)CC3)c(=O)c21 (centres undefined) | 2.3% | -9.4% | 20.0 | 5.0%
CCOc1cc(C(=O)Nc2cc3c(cc2N2CCOCC2)n(C)c(=O)n3C)cc(OCC)c1OCC | 8.28µM* | -16.0% | 12.1 | -14.8%
CCc1ccc(-n2nc(CO)c(C(=O)NCc3cccs3)n2)cc1 | . | . | 21.2 | .
NC(=O)COC(=O)c1c2c(nc3ccccc13)CCCC2 | -20.3% | 4.7% | 6.0 | -13.5%
OC1(Cc2cc(-c3ccccc3)no2)CCN(CCCc2ccccc2)CC1 | 3.29µM* | 6.57µM* | 88.6 | -29.1%
COc1ccc(-c2cccc(NS(=O)(=O)c3cccs3)c2)nn1 | . | . | 24.2 | .
COc1cccc(N/C(SCc2cccc([N+](=O)[O-])c2)=C(/C#N)C(=O)NCc2cccs2)c1 | ? | 10.4µM* | -16.0 | -12.3%
CCOCCCn1c(=NC(=O)c2cccs2)c(C#N)cc2c(=O)n3ccccc3nc21 | 10.4µM* | 4.65µM* | 15.9 | ?
Cc1cc2c(cc1NS(=O)(=O)c1ccc(Br)cc1)n(C)c(=O)c(=O)n2C | . | . | 11.8 | .
CCn1c(SCc2ccc(F)cc2Cl)nnc1-c1nonc1NC(C)=O | . | . | -2.1 | .
C/C(=N/NC(=O)c1cc2ccccc2cc1O)c1ccco1 | 13.9% | ? | -72.6* | -16.9%
COc1ccc(C2=C(C=Nc3c(C)n(C)n(-c4ccccc4)c3=O)C(c3ccccc3C)c3ccccc3O2)cc1OC (centres undefined) | . | 0.329µM* | 4.7 | ?
CCOc1cccc(CN2CCCC(N3CCN(c4cccc(Cl)c4)CC3)C2)c1O (centres undefined) | 3.7µM* | ? | 48.8 | -11.9%
CS(=O)(=O)c1cnc(-c2ccccc2)nc1Oc1ccc(Cl)cc1 | 20.1% | 1.1% | -39.9 | ?
COc1cc2nc(NCCc3ccc(Cl)cc3)n3nc(-c4ccccc4)nc3c2cc1OC | . | . | -4.4 | .
O=C(NC(=S)NC(c1ccccc1)c1ccncc1)c1ccccc1 (centres undefined) | 9.28µM* | ? | -10.0 | ?
COC(=O)c1ccccc1NC(=O)CC(=O)Nc1ccccc1C(=O)OC | 2.1% | 24.9% | 39.9 | 5.8%
CCn1nc(C(=O)Nc2nc(-c3ccccn3)cs2)c2ccccc2c1=O | 2.62µM* | 2.33µM* | -10.3 | ?
CCC(C)NC(=O)Cn1c(=O)n(Cc2ccc(C(=O)NCc3ccc(C)cc3)cc2)c(=O)c2ccccc21 (centres undefined) | . | . | -78.6* | .
CC[C@H](C)[C@H]1O[C@]2(CC[C@@H]1C)C[C@@H]1C[C@@H](C/C=C(\C)[C@H](O[C@@H]3C[C@H](OC)[C@H](O[C@@H]4C[C@H](OC)[C@@H](O)[C@H](C)O4)[C@H](C)O3)[C@@H](C)/C=C/C=C3\CO[C@@H]4[C@H](O)C(C)=C[C@@H](C(=O)O1)[C@]34O)O2 | 4.78µM* | 1.2µM* | . | .
Cc1cc(N2CCN(C)CC2)nc2ccc(NC(=S)N3CCCCCC3)cc12 | 9.0% | ? | -30.5 | ?
CCc1ccc(-c2nc(CN3CCC(C(=O)NCCc4ccc(OC)c(OC)c4)CC3)c(C)o2)cc1 | ? | ? | -8.1 | ?
CC1(C)Cc2c(c(N3CCOCC3)nc3sc(-c4ccc(C(=O)O)o4)c(N)c23)CO1 | 99.8% | 11.7µM* | -18.9 | -28.2%
CCOc1ccc(CCNC(=O)CN2C(=O)COc3ccc(S(=O)(=O)N4CCCC4)cc32)cc1 | . | . | -13.3 | .
CC(=O)Nc1ccc(NC(=O)Cc2ccc(-c3ccccc3)cc2)cc1 | -17.8% | 6.0% | -28.8 | 6.7%
SMILES | Pf growth 96h | Pf growth 48h | HCMV antiviral | HCV inhibitor
CC(=O)Nc1ccc(Nc2nc(-c3sc(C)nc3C)cs2)cc1 | ? | 5.1% | -28.9 | ?
O=C(NC12CC3CC(CC(C3)C1)C2)OCCNC1CCCCC1 | 10.4µM* | ? | ? | 8.6%
COc1ccc(CN2CCNC(=O)C2CC(=O)NC2CCC2)c(OC)c1 (centres undefined) | 14.7µM* | 6.7% | 2.1 | 21.0%
Cc1ccc(S(=O)(=O)N(C)C)cc1NC(=O)CSc1nc2ncc(Cl)cc2[nH]1 | ? | ? | 4.8 | 2.51µM*
CC(=O)c1ccc(NC(=O)c2cc3c([nH]c2=O)CC(c2ccccc2)CC3=O)cc1 (centres undefined) | . | . | 7.7 | .
Cc1ccc(C(=O)N2CCOCC2)cc1S(=O)(=O)N1CCOCC1 | ? | 29.0% | 33.2 | 10.1%
CCN(CC)S(=O)(=O)c1cc(-c2nnc(-c3ccc(Br)cc3)o2)ccc1Br | -0.8% | -5.9% | 1.2 | ?

Screens as filed in PubChem.
